Hits are enriched below; roughly 1.4% of the tested compounds scored in any of these assays.
BJeLR lethal: BJeLR cell viability loss; hit rate 0.17% among 300,000; BJeLR (HRASV12) viability, CellTiter-Glo ATP luminescence, 48 h; inhibition, % (test concentration not listed); AID 1554; in the data active = inhibition above about 50%; inconclusive = no clear call, values can overlap the other calls
PrP UTR inh: inhibition of PrP 5' UTR reporter expression | cell-based PrP 5' UTR mRNA reporter, plate reader | AID 488862 | hit rate 0.35% among 340,000 | inhibition, % (test concentration not listed); in the data active = inhibition above about 52%
PfHsp40 yeast: restores yeast growth despite PfHsp40 toxicity | growth rescue, % at 12.5 µM | hit rate 0.68% among 340,000 | S. cerevisiae expressing PfHsp40, growth rescue, ATP luminescence; in the data active = growth rescue above about 28%, passing the limit was not always enough; inconclusive = no clear call, values can overlap the other calls;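 also: yeast W303a lacking pdr1 and pdr3 grown in galactose medium; growth measured after three days at 30 °C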
Sa RN4220 lethal: kills Staphylococcus aureus RN4220; S. aureus RN4220 growth, OD600, 16 h; inhibition, % (no concentration beside the values); hit rate 0.33% among 330,000; in the data active = inhibition above about 85%
Sa ugtP lethal: kills S. aureus RN4220 lacking UgtP | S. aureus RN4220 ugtP deletion, OD600 growth, 16 h | growth inhibition, % (test concentration not listed) | hit rate 0.54% among 330,000 | AID 1259309; in the data active = growth inhibition above about 68%
Y pestis TopoI: Y. pestis Topo-I inhibition via cleavage products | activity, % at 10 µM | Y. pestis Topo-I cleavage product accumulation, plate reader | hit rate 0.064% among 360,000; in the data active = activity above about 50%, passing the limit was not always enough; inconclusive = no clear call, values can overlap the other calls
Hits are given with their value; n = inactive; u = inconclusive; x = not tested or not shown.

SMILES	BJeLR lethal	PrP UTR inh	PfHsp40 yeast	Sa RN4220 lethal	Sa ugtP lethal	Y pestis TopoI
CC(CC(O)C1OC1(C)C)C1=C2CC(O)C3[C@@]4(C)CCC(=O)C(C)(C)C4CC[C@]3(C)[C@@]2(C)CC1 (stereo partly drawn)	x	x	x	n	n	x
CN(C)S(=O)(=O)c1ccc(C(=O)Oc2coc(CSc3ncccn3)cc2=O)cc1	x	n	94.0	n	n	n
CC1=C(C(=O)OCc2cc(C)on2)N2C(=O)C(NC(=O)OCc3cc(C)on3)C2SC1 (stereo not drawn)	x	x	x	n	n	x
COC(=O)C(C)NC(=S)N1CCN(c2c(F)cc3c(=O)c(C(=O)O)cn(C4CC4)c3c2OC)CC1C (stereo not drawn)	n	n	n	100.1	99.7	n
COCCNC(=O)C(C#N)=Cc1ccc(-c2ccc(OC)cc2[N+](=O)[O-])o1	x	x	x	n	n	x
CCCCC1COCCS(=O)(=O)N1Cc1cccc(F)c1 (stereo not drawn)	x	x	x	n	n	x
COc1c2ccc(OCCC(C)=CC(=O)C=C(C)C)cc2nc2occc12	x	x	x	n	n	x
Cc1ccc(C(O)=C2C(=O)C(=O)N(CC(C)O)C2c2ccc(N(C)C)cc2)cc1 (stereo not drawn)	x	x	x	n	n	x
COc1ccc(CCC(=O)NC(C)C)cc1	n	n	39.1	n	n	n
O=C(O)c1ccccc1NS(=O)(=O)c1cccc(-n2sc3ccccc3c2=O)c1	n	n	407	n	n	n
CCOC(=O)c1c(NC(=O)CCc2ccc(CC)o2)sc(C)c1C	n	n	n	n	n	57
Cc1cccc(C(=O)NC(=S)NNC(=O)c2ccc(Cl)cc2)c1	n	n	75	85	n	n
O=C1COc2ccccc2N1Cc1ccccc1Cl	n	n	49.8	n	n	n
COc1ccc(C2CC(=O)C=C(c3cccc(NC(C)=O)c3)C2)cc1 (stereo not drawn)	x	x	x	n	n	x
CC(C)CCN1C(Nc2ccccc2)=NCC1Cc1ccccc1 (stereo not drawn)	x	x	x	n	n	x
COc1ccc2c(c1)C(=NO)c1cc(OC)ccc1-2	n	n	n	n	99.9	n
CCC(=Cc1ccccc1)c1cccc2[nH]c3c(OC)cccc3c12	x	x	x	n	97	x
CC(NC(=O)OCc1ccccc1)c1nnc(C(C)NC(=O)OCc2ccccc2)o1 (stereo not drawn)	x	x	x	n	n	x
O=C1NC(=S)S/C1=C\c1cc2ccccc2nc1N1CCCCC1	n	n	n	84	86	n
O=C(O)CCn1cc(C=C2C(=O)NC(=S)NC2=O)c(-c2cc3ccccc3oc2=O)n1	n	n	n	n	n	n
COc1ccc(OCC(=O)Nc2ccc(N3CCN(C(=O)c4ccccc4)CC3)c(Cl)c2)cc1	n	n	39	n	n	n
O=C(Nc1ccc(F)c(Cl)c1)Nc1csc2ccccc12	n	n	n	100.0	100.2	n
O=C(Nc1ccc(F)cc1F)Nc1csc2ccccc12	n	x	x	n	n	n
Cc1ccc(C(=O)ONc2ccc(N=O)cc2)cc1	n	n	n	n	100	n
C#CCOCCOCCOCCNc1nc(N2CCN(C(=O)CCCCCCCCCCNC(=O)Cn3cc(CCCCCN)nn3)CC2)nc(N2CCN(C(=O)CCCCCCCCCCNC(=O)Cn3cc(C[C@@H](C)O)nn3)CC2)n1	x	n	38.3	x	x	n
SMILES	BJeLR lethal	PrP UTR inh	PfHsp40 yeast	Sa RN4220 lethal	Sa ugtP lethal	Y pestis TopoI
COP1(=O)C=CC(N(Cc2ccccc2)S(=O)(=O)c2ccccc2[N+](=O)[O-])C(C)O1 (stereo not drawn)	x	x	x	n	n	x
CCCCCCCCCC(=O)NNC(=O)c1c(O)c2ccccc2n(CCC)c1=O	n	n	n	n	90.2	n
COc1cc(OC)c(OC)cc1/C=N/n1c(-c2n[nH]c3c2CCC3)n[nH]c1=S	n	n	28	x	x	n
COCCCn1[nH]c2c3c(ccc2c1=O)C(=O)c1ccccc1C3=O	n	n	n	86	84	n
COc1ccc(Nc2c(-c3ccc(C)cc3)nc3cnccn23)cc1	n	n	n	n	n	n
CC1(C)SC2C(NC(=O)C(N)c3ccccc3)C(=O)N2C1C(=O)OC1OC(=O)c2ccccc21 (stereo not drawn)	x	x	x	100.4	100.6	x
CC1(C)CC(=O)C=C(c2ccc(COC(=O)/C=C/c3ccccc3)cc2)C1=O	x	x	x	x	x	56
CCOC(=O)CC1c2ccccc2S(=O)(=O)N1Cc1ccc(Cl)cc1 (stereo not drawn)	x	x	x	n	n	x
COC(=O)C1=C(c2cc3ccccc3s2)CC2CCC1N2C(=O)NCc1ccc(C(F)(F)F)cc1 (stereo not drawn)	x	x	x	n	n	x
COc1ccc(-c2csc3ncnc(N4CCN(S(=O)(=O)c5ccc(C)c(C)c5)CC4)c23)cc1	n	n	n	n	n	n
CC(C)C(C(=O)N1CCNCC1)n1cc(CCO)nn1 (stereo not drawn)	x	x	x	n	n	x
COc1ccc(C2C3C=CCC[C@@]3(C)C(=O)N2Cc2ccccc2)cc1Cl (stereo partly drawn)	x	x	x	n	n	x
CCOc1cccc(C(=O)NC(=S)Nc2ccccc2)c1	n	n	n	n	n	n
NNc1ccc2c(C(F)(F)F)cc(C(F)(F)F)nc2n1	n	n	n	n	n	n
O=C(O)c1cccc2c1Cc1cc([N+](=O)[O-])ccc1-2	x	n	118	n	n	n
CC(=NNc1cccc(C(F)(F)F)c1)c1ccc(O)cc1	x	x	x	n	n	x
CC1CN(C(C)CO)C(=O)c2cccc(NC(=O)Nc3ccc4c(c3)OCO4)c2OC1CN(C)S(=O)(=O)c1cccs1 (stereo not drawn)	x	x	x	n	n	x
CCCC(=O)NC(=S)Nc1ccc(NC(=O)c2cccs2)cc1	n	n	n	n	n	n
CC(C)(C)OC(=O)NCCCCC(C(=O)N1CCN(C(=O)OC(C)(C)C)CC1)n1cc(C(CO)NC(=O)OC(C)(C)C)nn1 (stereo not drawn)	x	x	x	n	n	x
C#CCOCCOCCOCCNc1nc(N2CCN(C(=O)C(C(C)CC)n3cc(C(N)CO)nn3)CC2)nc(N2CCN(C(=O)C(C(C)CC)n3cc(C(N)COC(=O)C(F)(F)F)nn3)CC2)n1 (stereo not drawn)	x	x	x	n	n	x
CCOC(=O)C1C2COc3ccc(Cl)cc3C2N2C(=O)c3cc(F)c(F)cc3NC(=O)[C@@]12C (stereo partly drawn)	x	x	x	n	n	x
CCCCCCCn1c(NC(=O)CC)nc2ccccc21	n	n	93	x	x	n
Cc1cc(F)ccc1S(=O)(=O)N(C(=O)c1ccncc1)c1ccc(OC(=O)c2ccncc2)cc1	n	n	422	n	n	n
